In PubChem BioAssay AID1159580 (chemical genetic matrix, 2015):
The campaign covered roughly 5,500 compounds. About 2,000 (36%) were called active. Another 18% or so got no clear call; they are omitted. No stated cut-off is given here; in the data, active means normalized growth mostly below about 0.91 (no sharp cut-off); inconclusive means no clear call, values can overlap the other calls; inactive means mostly above about 0.92. The list shows a part of the results.

Assay: chemical genetic growth profiling, strain panel (AID 1159580);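 further: tested at 20 µM; growth read once vehicle control cultures reached saturation at 30 °C; 1 = growth at the plate median or of vehicle wells; lower values mean less growth of the strain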
Details: growth OD

Measured: normalized growth

Clc1ccc(Cl)cc1
inactive: S. cerevisiae deletion strains, locus YAL013W, strain DEP1, active compounds read low 1.01 | S. cerevisiae deletion strains, locus YBR021W, strain FUR4, active compounds read low 1.01 | S. cerevisiae deletion strains, locus YBR229C, strain ROT2, active compounds read low 1.01 | S. cerevisiae deletion strains, locus YCL029C, strain bik1, active compounds read low 0.994 | S. cerevisiae deletion strains, locus YDL035C, strain GPR1, active compounds read low 1.02 | S. cerevisiae deletion strains, locus YDL074C, strain BRE1, active compounds read low 1.04 | S. cerevisiae deletion strains, locus YDL101C, strain DUN1, active compounds read low 1.02 | S. cerevisiae deletion strains, locus YDL134C, strain PPH21, active compounds read low 1 | S. cerevisiae deletion strains, locus YDL185W, strain tfp1, active compounds read low 0.968 | S. cerevisiae deletion strains, locus YDL192W, strain arf1, active compounds read low 0.983 | S. cerevisiae deletion strains, locus YDR101C, strain arx1, active compounds read low 0.986 | S. cerevisiae deletion strains, locus YDR150W, strain NUM1, active compounds read low 1 | S. cerevisiae deletion strains, locus YDR162C, strain NBP2, active compounds read low 1.01 | S. cerevisiae deletion strains, locus YDR318W, strain mcm21, active compounds read low 0.99 | S. cerevisiae deletion strains, locus YDR388W, active compounds read low 0.988 | S. cerevisiae deletion strains, locus YDR502C, strain sam2, active compounds read low 0.993 | S. cerevisiae deletion strains, locus YEL061C, strain CIN8, active compounds read low 1 | S. cerevisiae deletion strains, locus YER110C, active compounds read low 0.979 | S. cerevisiae deletion strains, locus YER155C, strain BEM2, active compounds read low 1.01 | S. cerevisiae deletion strains, locus YER167W, strain BCK2, active compounds read low 1.01 | S. cerevisiae deletion strains, locus YGL078C, strain dbp3, active compounds read low 0.974 | S. cerevisiae deletion strains, locus YGL086W, strain mad1, active compounds read low 1 | S. cerevisiae deletion strains, locus YGL248W, strain PDE1, active compounds read low 1.01 | S. cerevisiae deletion strains, locus YGR078C, strain PAC10, active compounds read low 1.02 | S. cerevisiae deletion strains, locus YGR135W, strain pre9, active compounds read low 0.99 | S. cerevisiae deletion strains, locus YGR229C, strain SMI1, active compounds read low 1.02 | S. cerevisiae deletion strains, locus YGR252W, strain gcn5, active compounds read low 0.964 | S. cerevisiae deletion strains, locus YHR030C, strain SLT2, active compounds read low 1.01 | S. cerevisiae deletion strains, locus YHR079C, strain IRE1 (second series), active compounds read low 0.989 | S. cerevisiae deletion strains, locus YHR094C, strain hxt1, active compounds read low 0.987 | S. cerevisiae deletion strains, locus YHR129C, strain ARP1, active compounds read low 1.01 | S. cerevisiae deletion strains, locus YHR200W, strain rpn10, active compounds read low 0.988 | S. cerevisiae deletion strains, locus YIL066C, strain RNR3, active compounds read low 1.02 | S. cerevisiae deletion strains, locus YIL073C, strain SPO22, active compounds read low 1.01 | S. cerevisiae deletion strains, locus YIL125W, strain kgd1, active compounds read low 0.972 | S. cerevisiae deletion strains, locus YIR030C, strain dcg1, active compounds read low 0.987 | S. cerevisiae deletion strains, locus YJL095W, strain BCK1, active compounds read low 1.02 | S. cerevisiae deletion strains, locus YJL134W, strain LCB3, active compounds read low 1.01 | S. cerevisiae deletion strains, locus YJL168C, strain set2, active compounds read low 0.983 | S. cerevisiae deletion strains, locus YJL187C, strain SWE1 (second series), active compounds read low 1.01 | S. cerevisiae deletion strains, locus YJR043C, strain POL32, active compounds read low 1 | S. cerevisiae deletion strains, locus YJR075W, strain HOC1, active compounds read low 1.01 | S. cerevisiae deletion strains, locus YKL009W, strain mrt4, active compounds read low 1 | S. cerevisiae deletion strains, locus YKL068W, active compounds read low 0.984 | S. cerevisiae deletion strains, locus YKL085W, strain MDH1 (second series), active compounds read low 0.982 | S. cerevisiae deletion strains, locus YKL085W, strain MDH1, active compounds read low 0.982 | S. cerevisiae deletion strains, locus YKL190W, strain CNB1, active compounds read low 1.02 | S. cerevisiae deletion strains, locus YKR001C, strain vps1, active compounds read low 0.989 | S. cerevisiae deletion strains, locus YLR039C, strain RIC1, active compounds read low 1.04 | S. cerevisiae deletion strains, locus YLR058C, strain SHM2, active compounds read low 1.01 | S. cerevisiae deletion strains, locus YLR102C, strain apc9, active compounds read low 0.993 | S. cerevisiae deletion strains, locus YLR262C, strain YPT6, active compounds read low 1.04 | S. cerevisiae deletion strains, locus YLR268W, strain sec22, active compounds read low 0.999 | S. cerevisiae deletion strains, locus YLR330W, strain CHS5, active compounds read low 1 | S. cerevisiae deletion strains, locus YLR342W, strain FKS1 (second series), active compounds read low 0.997 | S. cerevisiae deletion strains, locus YLR371W, strain rom2, active compounds read low 0.981 | S. cerevisiae deletion strains, locus YLR418C, strain cdc73, active compounds read low 0.974 | S. cerevisiae deletion strains, locus YML016C, strain PPZ1, active compounds read low 1.01 | S. cerevisiae deletion strains, locus YML032C, strain rad52, active compounds read low 0.986 | S. cerevisiae deletion strains, locus YML124C, strain tub3, active compounds read low 0.987 | S. cerevisiae deletion strains, locus YMR078C, strain ctf18, active compounds read low 0.99 | S. cerevisiae deletion strains, locus YMR223W, strain ubp8, active compounds read low 0.984 | S. cerevisiae deletion strains, locus YMR263W, strain SAP30, active compounds read low 1.01 | S. cerevisiae deletion strains, locus YMR307W, strain GAS1, active compounds read low 1.03 | S. cerevisiae deletion strains, locus YNL067W, strain RPL9B, active compounds read low 1.02 | S. cerevisiae deletion strains, locus YNL128W, strain TEP1, active compounds read low 1.02 | S. cerevisiae deletion strains, locus YNL153C, strain GIM3, active compounds read low 1.01 | S. cerevisiae deletion strains, locus YNL233W, strain BNI4, active compounds read low 1.02 | S. cerevisiae deletion strains, locus YNL250W, strain rad50, active compounds read low 0.963 | S. cerevisiae deletion strains, locus YNL271C, strain bni1, active compounds read low 0.98 | S. cerevisiae deletion strains, locus YNL298W, strain CLA4, active compounds read low 0.98 | S. cerevisiae deletion strains, locus YNL307C, strain MCK1, active compounds read low 0.991 | S. cerevisiae deletion strains, locus YNL322C, strain KRE1, active compounds read low 1.01 | S. cerevisiae deletion strains, locus YNR052C, strain pop2, active compounds read low 0.981 | S. cerevisiae deletion strains, locus YOL006C, strain TOP1, active compounds read low 1.05 | S. cerevisiae deletion strains, locus YOL012C, strain htz1 0.71 | S. cerevisiae deletion strains, locus YOL147C, strain pex11, active compounds read low 0.992 | S. cerevisiae deletion strains, locus YOR061W, strain CKA2, active compounds read low 1.01 | S. cerevisiae deletion strains, locus YOR069W, strain VPS5, active compounds read low 1.01 | S. cerevisiae deletion strains, locus YOR136W, strain idh2, active compounds read low 0.985 | S. cerevisiae deletion strains, locus YOR144C, strain elg1, active compounds read low 0.994 | S. cerevisiae deletion strains, locus YOR184W, strain ser1, active compounds read low 0.997 | S. cerevisiae deletion strains, locus YOR316C, strain cot1, active compounds read low 0.989 | S. cerevisiae deletion strains, locus YPL055C, strain LGE1, active compounds read low 1.02 | S. cerevisiae deletion strains, locus YPL241C, strain CIN2, active compounds read low 1.01 | S. cerevisiae deletion strains, locus YPR119W, strain clb2, active compounds read low 0.988 | S. cerevisiae deletion strains, locus YPR141C, strain kar3, active compounds read low 0.975 | S. cerevisiae deletion strains, locus YPR163C, strain tif3, active compounds read low 0.991 | S. cerevisiae deletion strains, locus YPR167C, strain met16, active compounds read low 0.985 | S. cerevisiae deletion strains, strain wtn01, active compounds read low 0.987 | S. cerevisiae strains, strain wild type, active compounds read low 1.01
